KB-3-1 tox = KB-3-1 parental cell cytotoxicity; 1.4% of 400,000 active; Potency, µM (doses to about 46.1 µM), actives largely listed as cytotoxic; KB-3-1 viability, CellTiter-Glo ATP luminescence, 72 h; further: nearly all actives have a fitted effect of over 60% in size
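Parental KB-3-1 viability, qHTS format: 72 h compound exposure, 37 °C; CellTiter-Glo; media-only wells and DMSO plates as controls; concentration-effect fits on corrected data.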
ATXN2 expr inh = reduces ATXN2 reporter expression in HEK-293 cells; Potency, µM (highest dose often 57 µM), hits mostly inhibitors; HEK-293 ATXN2-luciferase reporter, luminescence, 24 h; 0.72% of 360,000 active; AID 1745845; further: nearly all actives have a fitted effect of over 55% in size
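ATXN2-luciferase reporter cells (luciferase flanked by upstream and downstream ATXN2 gene portions) were treated 24 h at 37 °C with compounds at up to 57 uM. SteadyGlo luminescence gave expression; GF-AFC fluorescence gave viability.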
KB-V1 MDR tox = kills drug-selected multidrug resistant KB-V1 cells | KB-V1 MDR cells viability, CellTiter-Glo, 72 h | Potency, µM (titrated, usually from 46.1 µM), hits mostly cytotoxic | 3.4% of 400,000 active; further: nearly all actives have a fitted effect of over 60% in size
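Cytotoxicity via CellTiter-Glo luminescence after 72 h compound exposure at 37 degrees C. Cells: drug-selected KB-V1 line, DMEM phenol-red free plus 10% FBS. Compounds tested at multiple concentrations; normalized data fitted to concentration-effect curves.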
HepG2 viability = kills HepG2 cells in TGF-b inhibitor counter-screen | AID 588856 | Potency, µM (titrated, usually from 46.1 µM), most hits filed as cytotoxic | HepG2 CAGA-GFP viability, ATP luminescence, 18 h | 0.76% of 410,000 active
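HepG2 CAGA-GFP cells (1000/well, DMEM with 1% FBS) received compound, then TGF-beta at 500 pg/mL final, and were incubated 18 hours at 37 degrees C. Viability was read by CellTiter-Glo luminescence. Media-only wells were set as complete cell-killing and DMSO as no toxicity.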
TGFb inhibitor = blocks TGF-b signaling; Potency, µM (highest dose often 46.1 µM), actives largely listed as inhibitors; HepG2 CAGA-GFP TGF-b/SMAD3 reporter, GFP fluorescence, 18 h; TGF-beta stimulated, 500 pg/mL final; 1.2% of 410,000 active; further: nearly all actives have a fitted effect of over 65% in size
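HEPG2 CAGA-GFP reporter cells (1000/well, DMEM with 1% FBS) received compounds, then recombinant TGF-beta at 500 pg/mL final for 18 hours at 37 degrees C. Per-cell GFP summed per well was normalised to unstimulated and stimulated DMSO controls before curve fitting.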
S2 tox = viability counter-screen for ATXN expression inhibitors. S2 cells (HEK-293 line with an ATXN2-luciferase reporter) viability, CellTiter-Fluor protease fluorescence, 24 h. 0.49% of 400,000 active. Potency, µM (top dose mostly 56.7 µM), usual class: cytotoxic. AID 651635; further: nearly all actives have a fitted effect of over 40% in size
Numbers stand for hits; i = inactive; ? = inconclusive; nt = no result shown; ! = a repeat was not active. In the library only some 5.9% were active in any assay of this set; here they are far more common. The call rests on the fitted dose curve; in most records, active means well fitted curve in the direction sought with a large enough effect; inconclusive means small, poorly fitted or top-dose-only effect, or another doubt; inactive means no such curve, though single readings can be large; an effect the other way counts as inactive or inconclusive.

SMILES | KB-3-1 tox | ATXN2 expr inh | KB-V1 MDR tox | HepG2 viability | TGFb inhibitor | S2 tox
COc1ccc(-c2ncc3ccccn23)cc1 | i | i | i | i | i | i
CCOCCCn1c(=NC(=O)c2cccnc2)c(C(=O)OCC)cc2c(=O)n3ccccc3nc21 | ? | i | ? | i | i | i
CCN(CC)c1ccc(-c2nn3c(-c4cccnc4)nnc3s2)cc1 | 21µM | i | 7.3µM | i | i | i
CN(c1ccccc1C(=O)Nc1cccc(Cl)c1Cl)S(C)(=O)=O | i | i | 16µM | i | i | i
Nc1nc(N)c2cc(CNc3ccc(Cl)c(Cl)c3)ccc2n1 | ? | nt | 16µM | i | ? | nt
Cc1ccc(N2CC(C(=O)Nc3cc(S(=O)(=O)N4CCCCC4)ccc3C)CC2=O)cc1 (stereo not given) | i | nt | i | i | i | i
CCC1CN(Cc2cccn2-c2ccccn2)Cc2cc(OC)ccc2O1 (stereo not given) | nt | nt | nt | nt | nt | i
COc1cc(OC)cc(C(=O)Oc2c(CN3CCOCC3)cc(Cl)c3cccnc23)c1 | i | i | ? | i | ? | ?
CCn1c(-c2ccc(OC)c(OC)c2)n[nH]c1=S | ? | i | ? | i | i | i
O=C(Nc1ccc2nccnc2c1)N1CCCCCC1 | i | nt | i | i | i | nt
CCN(CC)CCNC(=O)C1CCN(S(=O)(=O)c2c(C)noc2/C=C/c2ccccc2F)CC1 | i | 13µM | ? | 14µM! | ? | ?
O=C1/C(=C\c2ccc3c(c2)OCO3)CCC/C1=C/c1ccc2c(c1)OCO2 | i | i | i | i | ? | i
CCOC(=O)N1CCN(C(=O)/C(=C/c2ccccc2OC)NC(=O)c2ccccc2)CC1 | i | i | 7.3µM | i | i | i
CCOC(=O)c1ccc(N2C(=O)c3n[nH]c(C)c3C2c2ccccc2)cc1 (stereo not given) | i | i | 13µM | i | i | i
CCc1ccc(N2C=C(C(=O)OC)C(c3ccc(OC)cc3)C(C#N)=C2N)cc1 (stereo not given) | ? | nt | 18.4µM | nt | nt | nt
CCCc1cc(=O)oc2cc(C)cc(O)c12 | 14.6µM | i | 13µM | i | i | i
CCc1nc2ccc(C(=O)N3CCN(c4ccccc4)CC3)cn2c1N(C)CCCc1ccccc1 | ? | i | ? | 15.8µM | ? | ?
CCC(=O)Nc1ccc(C)cc1-c1nc2ccccc2n(CC(=O)c2ccc(C)cc2)c1=O | i | nt | i | i | i | nt
Cc1cc(NC(=O)Cn2cnc3sc(C)c(-c4ccccc4)c3c2=O)no1 | i | i | 20.6µM | i | i | i
COc1cc(-c2nn3c(COc4ccccc4)nnc3s2)cc(OC)c1OC | i | i | 5.2µM | i | i | i
O=C(NNc1nc2ccccc2o1)c1ccccc1 | i | 1.6µM | i | i | i | i
Brc1cc(Br)c[n+](CCc2ccccc2)c1 | i | nt | i | i | i | nt
CCOC(=O)c1ccc(N2C(=O)c3n[nH]c(-c4ccco4)c3C2c2ccccc2OC)cc1 (stereo not given) | i | ? | ? | 5.01µM | ? | ?
CCCCCn1c(=O)[nH]c2cc(C(=O)NCCCN(C)Cc3ccccc3)ccc2c1=O | ? | nt | 20.6µM | i | i | ?
CCOc1ccccc1/C=C(/NC(=O)c1ccccc1)C(=O)NC(C)c1ccccc1 (stereo not given) | i | i | ? | i | i | i
SMILES | KB-3-1 tox | ATXN2 expr inh | KB-V1 MDR tox | HepG2 viability | TGFb inhibitor | S2 tox
COc1ccccc1NC(=O)C(=O)/C=C(\O)c1ccccc1 | i | i | 18µM | i | i | i
CSc1ccccc1NC(=O)CN(c1cccc(C)c1)S(C)(=O)=O | i | i | i | i | i | i
O=S(=O)(Nc1nc2ccccc2nc1Nc1ccc2c(c1)OCO2)c1ccccc1 | i | i | 5.2µM | i | i | ?
Cc1ccn2c(=O)cc(CSc3nnc(NC(=O)c4ccccc4Cl)s3)nc2c1 | nt | nt | nt | i | i | nt
COc1ccc(C(=O)c2cn(Cc3ccc(C)cc3)c3cc4c(cc3c2=O)OCO4)cc1 | nt | nt | nt | i | ? | nt
COc1ccc(-c2sc3cc(OC)ccc3c2-c2ccc(OCCN3CCCCC3)cc2)cc1 | ? | 22µM | ? | nt | nt | nt
COc1cc(NC(=O)c2cn(C3CCCC3)c(=O)c3c2c2ccccc2n3C)cc(OC)c1OC | i | nt | ? | i | i | nt
O=C(/C=C/c1cccc(Cl)c1)c1ccc([N+](=O)[O-])o1 | ? | 4.47µM | i | 12.6µM | 3.55µM | 8.91µM
COc1cccc(Cn2c(CNC(=O)C(C)C)nc3cccnc32)c1 | nt | nt | nt | i | i | nt
CCOC(=O)c1ccc(NC2=CC(=O)C(=O)c3ccccc32)cc1 | ? | i | ? | i | ? | ?
CCCC(=O)N1c2ncnn2C2(CCCCC2)[C@@H]2CCCC[C@@H]21 | i | i | i | i | i | i
Cc1cccc2cc(CN(Cc3ccco3)C(=O)c3cccs3)c(=O)[nH]c12 | ? | i | i | i | i | i
Cc1ccc2c(c1)c1c(c(=O)n(-c3cccc(Cl)c3)c(=O)n1C)n2C | i | i | i | i | i | i
CN(C)CCCN(C(=O)c1cccs1)c1nc(-c2ccccc2)cs1 | i | i | 9.2µM | i | i | i
O=C(c1oc2ccccc2c1N1CCCCC1)N1CCCCC1 | i | i | 14.6µM | i | i | i
Cn1c(=O)c2c(nc(N3CCCCC3)n2CCSc2nc3ccccc3s2)n(C)c1=O | i | i | ? | i | i | i
Cc1cc(C)cc(NS(=O)(=O)c2ccc3[nH]cc(C(=O)NCc4ccco4)c(=O)c3c2)c1 | 7.31µM | ? | i | i | ? | ?
c1ccc2sc(-c3cc4c(c(OC5CCOC5)c3)OCCN(Cc3cccn3-c3nccs3)C4)nc2c1 (stereo not given) | nt | nt | nt | nt | nt | i
O=C(NCCc1ccccc1)c1ccc2c(c1)N(Cc1ccccc1Cl)C(=O)c1ccccc1S2 | nt | nt | nt | i | ? | nt
CCOC(=O)C1CCCN(C(=O)Cc2ccc(OC)c(OC)c2)CC1 (stereo not given) | ? | i | 20.6µM | i | i | ?
Cc1cc(C)n(-c2nc(NCCCN(C)C)c3c4c(sc3n2)CCCC4)n1 | ? | 22µM | ? | i | ? | nt
Cn1c(SCC(=O)Nc2cccc(C(=O)O)c2)nnc1-c1cc2cc(Br)ccc2o1 | i | i | i | i | i | i
Cc1c(C=O)c(C=O)c(C)n1Cc1ccccc1 | ? | ? | ? | i | i | nt
COc1ccc(-n2cc(-c3ccc(OC)c(OC)c3)[nH]c2=S)cc1 | i | nt | i | i | ? | i
